Data published in article PMC10163288.
These entries were drawn from the full list. The hit rate among all sequences tested is not known here.

B1: il2ra_site1_3nfp_sap_13_mot_HHH_b1_04931_000000291_0001_38_56_H_._HHH_b2_07276_0001_0000200010_0000001_0_0001 (protein)
chain: SSSSSDYEELERLFREIFELAKKGDHEEARRLIEELEELAHEANNEFMEQAVKQLKKTVNSSSSS
B2: il2ra_site2_3nfp_normal_mot_HHH_b2_00232_000000252_0001_23_39_H_._HHH_b2_01857_0001_0000200024_0000001_0_1_af2pred_0001_af2pred (protein)
chain: SSSSSDEEEEKVEELLEEAEHIEDEEELEDILALAFLIAFEAEDPELLRLVREVSAELLQSSSSS
B3: il2ra_site2_2erj_sap_21_mot_39ed66e5fba071e4f274ea7f2cf018e6_0001_000000286_0001_17_31_H_._HHH_b1_00857_0001_0000200006_0000001_0_0001_af2pred_0001_af2pred (protein)
chain: SSSSEEREKAKELAARALQLRERGNPEEAEELLREAEEIAREGGDEELLQLIQAALRLIELSSSS
B4: il2ra_site1_3nfp_normal_mot_HHH_b1_02721_af2_000000134_0001_39_56_H_._HHH_b2_00677_af2_0001_0000100009_0000001_0 (protein)
chain: SSSSSDTEEAFQLDRELLEALRKGDEELIEELLRELEELAKELNDELAERLVEQFKELLKSSSSS
B5: il2ra_site2_2erj_sap_26_mot_HHH_b2_08005_af2_000000017_0001_39_52_H_._5f42aca8a0c299d7b7d7982f3e471efe_0001_0001_0000400050_0000001_0_0001 (protein)
chain: SSSSDLEEEVERIEKEAEELYKNGNPEEALRLLSELFDELYQLGDHELAARVIKLVAELARSSSS
B6: il2ra_site1_1z92_normal_mot_HHH_b1_04329_000000069_0001_1_19_H_._HHH_b2_03912_0001_0000100007_0000001_0_af2pred_0001_af2pred_1 (protein)
chain: SSSSIELIRFADEVVLRLAEEYKLSDEDAQYLAEVAIELIRRGYSEEEIEEILQEEAEKLSSSSS
B7: il2ra_site2_2erj_sap_19_mot_HHH_b2_00505_000000221_0001_1_17_H_._HHH_b1_08169_0001_0000200013_0000001_1_0001 (protein)
chain: SSSSSEWLHRSYKLANELMHLLARGDEEEFERLVEEIEKFAEERDNKVLKEIVESLHRLFNSSSS
B8: il2ra_site1_2b5i_normal_mot_HHH_b2_04910_000000118_0001_1_19_H_._HHH_b1_07294_af2_0001_0000100005_0000001_0_af2pred_dldesign_0_af2pred (protein)
chain: SSSSSSKEALELFLKANEAYQAGNYEEAKKLLEEALEKAKAAGMTALVKMIESALESLSSSSSSS
B9: il2ra_site1_3nfp_sap_20_mot_HHH_b2_00213_000000088_0001_1_18_H_._HEEHE_0331_af2_0001_0000400039_0000001_0_0001_af2pred_dldesign_0_af2pred (protein)
chain: SSSSSLRKELERLLKKAYETGKKNDKEKLKKLLEEALKLAKENKAKLSVKFLERALKQLKSSSSS
B10: il2ra_site1_1z92_normal_mot_HHH_b1_04604_af2_000000029_0001_42_56_H_._HHH_b2_07020_af2_0001_0000300012_0000001_0 (protein)
chain: SSSSSSDVIELALRLARALRRGDEEEVQELLEELKRYAEERDNRAAREIAERIEKHLGSSSSSSS
B11: il2ra_site1_1z92_sap_15_mot_e1ae4cb039f7b6770b9307eb87230ce5_0001_000000230_0001_37_51_H_._22eb9e4dad251339c268dc73c902281b_0001_0001_0000100004_0000001_0_0001_ … (protein)
chain: SSSSSSERDARIVVELAVRAAGLSEEQQEELERLAKELLEEGYSFEEIARILDKLALELGSSSSS
B12: il2ra_site2_2erj_sap_13_mot_HHH_b2_06689_af2_000000039_0001_18_34_H_._HHH_b1_05500_af2_0001_0000100002_0000001_0_0001 (protein)
chain: SSSSSEELHRLYELAVELLRAVAEGDEELVREILEEVEELAERADSENVKELIENLHRLFNSSSS
B13: il2ra_site1_2b5i_normal_mot_HHH_b1_02271_000000068_0001_1_16_H_._HHH_b2_05772_0001_0000400026_0000001_0_af2pred_dldesign_0_af2pred (protein)
chain: SSSSSPELKRLVEEALRRAEAAKAAGRVREALEILNAAHKKADEADDEELSDELEAKAKELSSSS
B14: il2ra_site1_1z92_sap_10_mot_d8cfa582855fb05d91e09f57594ab115_0001_1_000000067_0001_37_51_H_._HEEHE_2450_0001_0000100007_0000001_0_0001 (protein)
chain: SSSSSEAERAFELIREIDEVIREGDEEEAKRLLEELRRLAEERNSPTMKRLLELLEEALEGSSSS
B15: il2ra_site2_2erj_normal_mot_6bd1339e93f6fdda22195c76da45ec5d_0001_000000136_0001_37_51_H_._ems_3hC_696_0001_0000700021_0000001_0_af2pred_0001_af2pred (protein)
chain: LEEDILRAFRIAVELLEKFRDDPEIERLVLEASLELTEAIEENDEEKIERVIEKIEEIKEEADSS
B16: il2ra_site2_3nfp_sap_19_mot_HHH_b1_03376_000000004_0001_41_55_H_._88162e6262ef81793ed720f4f561f318_0001_0001_0000800035_0000001_0_0001_af2pred_0001_1_af2pred_sw … (protein)
chain: SSDEEQEESEELKELIREALEKNDDEKLRKLIKEAASFALQLNDEELLEFASEARALLAKLRLSS
B17: il2ra_site1_1z92_normal_mot_922575b2e9738a49cb663a995786872c_0001_af2_000000234_0001_18_32_H_._09c2afe89fb4cbada1505b3a46965288_0001_af2_0001_0000100006_0000001 … (protein)
chain: GPEQELEELEEELGDPREAIRLLLEELEEESGDPELARQFLKIEIKRLFNVPPEEAERLLREAEK
B18: il2ra_site1_3nfp_normal_mot_HHH_b1_04931_000000291_0001_38_56_H_._5fa2c1a30f04debedfe40931e4d0b367_0001_af2_0001_0000700055_0000001_0 (protein)
chain: DVRFLLEAARFAGDELVVEVAEKLEELREEDPDDQEVKELVQKLLQLLAKDPEEAKKLAEELKRR

target: il2ra, P01589; assay: yeast display titration
Sequence (P01589 whole entry): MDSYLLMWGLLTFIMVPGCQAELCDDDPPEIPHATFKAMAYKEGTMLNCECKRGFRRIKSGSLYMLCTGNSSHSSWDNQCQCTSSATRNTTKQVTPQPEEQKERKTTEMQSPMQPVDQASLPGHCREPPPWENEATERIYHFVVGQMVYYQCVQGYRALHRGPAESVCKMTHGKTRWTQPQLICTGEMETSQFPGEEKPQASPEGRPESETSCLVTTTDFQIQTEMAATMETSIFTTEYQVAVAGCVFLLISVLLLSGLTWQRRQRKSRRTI

Apparent Kd, inactive:
B1 no binding seen
B2 no binding seen
B3 no binding seen
B4 > 802 nM
B5 no binding seen
B6 no binding seen
B7 no binding seen
B8 no binding seen
B9 > 1470 nM
B10 no binding seen
B11 no binding seen
B12 no binding seen
B13 no binding seen
B14 no binding seen
B15 no binding seen
B16 no binding seen
B17 no binding seen
B18 no binding seen
